Results reported in article PMC11006913.
Residue numbers refer to the chain shown, from its start.

Columns and labels:
Test in all cases: PBM; 200 nM protein, PBS
Conditions in all cases: dsDNA, one strand shown
[1] = target: HOXB9 (Homo sapiens, UniProt P17482 171-250, T197M)
[2] = target: T1, SIX6 (Homo sapiens, UniProt O95475 114-200, L167I)
T1 sequence: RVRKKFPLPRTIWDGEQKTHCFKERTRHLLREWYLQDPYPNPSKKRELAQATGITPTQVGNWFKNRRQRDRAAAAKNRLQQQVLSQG

[3] = target: T2, SIX6 (Homo sapiens, UniProt O95475 114-200, L143V)
T2 sequence: T1 sequence with L30V, I54L

[4] = target: T3, SIX6 (Homo sapiens, UniProt O95475 114-200, H141N)
T3 sequence: T1 sequence with H28N, I54L

[5] = target: T4, SIX6 (Homo sapiens, UniProt O95475 114-200, T165P)
T4 sequence: T1 sequence with T52P, I54L

[6] = target: T5, SIX6 (Homo sapiens, UniProt O95475 114-200, L167M)
T5 sequence: T1 sequence with I54M

[7] = target: T6, SIX6 (Homo sapiens, UniProt O95475 114-200, L143M)
T6 sequence: T1 sequence with L30M, I54L

[8] = target: T7, SIX6 (Homo sapiens, UniProt O95475 114-200, L143I)
T7 sequence: T1 sequence with L30I, I54L

[9] = target: T8, SIX6 (Homo sapiens, UniProt O95475 114-200, T165G)
T8 sequence: T1 sequence with T52G, I54L

[10] = target: T9, SIX6 (Homo sapiens, UniProt O95475 114-200, T139Q)
T9 sequence: T1 sequence with T26Q, I54L

[11] = target: T10, SIX6 (Homo sapiens, UniProt O95475 114-200, T165A)
T10 sequence: T1 sequence with T52A, I54L

[12] = target: T11, SIX6 (Homo sapiens, UniProt O95475 114-200, L167V)
T11 sequence: T1 sequence with I54V

[13] = target: T12, SIX6 (Homo sapiens, UniProt O95475 114-200)
T12 sequence: T1 sequence with I54L

[14] = target: T13, SIX6 (Homo sapiens, UniProt O95475 114-200, T165I)
T13 sequence: T1 sequence with T52I, I54L

[15] = target: HOXA7 (Homo sapiens, UniProt P31268 116-202)
[16] = target: HOXA7 (Homo sapiens, UniProt P31268 116-202, W177C)
[17] = target: HOXC10 (Homo sapiens, UniProt Q9NYD6 254-340)
[18] = target: PITX2 (Homo sapiens, UniProt Q99697 72-157)
[19] = target: HOXD13 (Homo sapiens, UniProt P35453 263-343)
[20] = target: HOXC10 (Homo sapiens, UniProt Q9NYD6 254-340, K271E)
[21] = target: NKX2-5 (Homo sapiens, UniProt P52952 125-210, R139K)
[22] = target: T14, NKX2-4 (Homo sapiens, UniProt Q9H2Z4 175-261, P217L)
T14 sequence: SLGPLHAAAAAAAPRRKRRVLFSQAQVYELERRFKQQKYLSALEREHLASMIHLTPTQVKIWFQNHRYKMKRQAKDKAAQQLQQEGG

[23] = target: T15, NKX2-4 (Homo sapiens, UniProt Q9H2Z4 175-261, T231S)
T15 sequence: T14 sequence with L43P, T57S

[24] = target: T16, NKX2-4 (Homo sapiens, UniProt Q9H2Z4 175-261)
T16 sequence: T14 sequence with L43P

[25] = target: T17, NKX2-6 (Homo sapiens, UniProt A6NCS4 118-204, R150C)
T17 sequence: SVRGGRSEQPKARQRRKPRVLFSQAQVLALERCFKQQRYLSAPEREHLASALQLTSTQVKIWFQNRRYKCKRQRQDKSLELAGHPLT

[26] = target: T18, NKX2-6 (Homo sapiens, UniProt A6NCS4 118-204)
T18 sequence: T17 sequence with C33R

[27] = target: T19, NKX2-4 (Homo sapiens, UniProt Q9H2Z4 175-261, R246Q)
T19 sequence: T14 sequence with L43P, R72Q

[28] = target: T20, NKX2-6 (Homo sapiens, UniProt A6NCS4 118-204, F151L)
T20 sequence: T17 sequence with C33R, F34L

[29] = target: NKX3-2 (Homo sapiens, UniProt P78367 192-278, P234S)
[30] = target: NKX2-5 (Homo sapiens, UniProt P52952 125-210)
[31] = target: NKX3-2 (Homo sapiens, UniProt P78367 192-278)
Chain of NKX3-2 (Homo sapiens, UniProt P78367 192-278) (P78367 192-278): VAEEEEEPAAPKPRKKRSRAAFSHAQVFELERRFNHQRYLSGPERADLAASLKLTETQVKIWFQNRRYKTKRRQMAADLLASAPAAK

Chain of NKX3-2 (Homo sapiens, UniProt P78367 192-278, P234S) (P78367 192-278 P234S): as the sequence (P78367 192-278) above, with P43S counted along it
Chain of NKX2-5 (Homo sapiens, UniProt P52952 125-210, R139K) (P52952 125-210 R139K): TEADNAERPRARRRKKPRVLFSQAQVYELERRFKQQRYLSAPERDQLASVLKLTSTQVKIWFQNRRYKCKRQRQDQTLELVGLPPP
Chain of NKX2-5 (Homo sapiens, UniProt P52952 125-210) (P52952 125-210): as the sequence (P52952 125-210 R139K) above, with K15R counted along it
Chain of HOXB9 (P17482 171-250 T197M): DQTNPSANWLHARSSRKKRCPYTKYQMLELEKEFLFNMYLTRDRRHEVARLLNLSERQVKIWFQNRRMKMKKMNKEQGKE
Chain of HOXD13 (P35453 263-343): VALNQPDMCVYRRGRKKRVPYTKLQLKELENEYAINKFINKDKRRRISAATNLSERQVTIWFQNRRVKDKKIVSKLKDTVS
Chain of HOXC10 (Homo sapiens, UniProt Q9NYD6 254-340) (Q9NYD6 254-340): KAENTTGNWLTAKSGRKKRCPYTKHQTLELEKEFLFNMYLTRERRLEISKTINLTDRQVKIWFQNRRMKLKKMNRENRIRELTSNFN
Chain of HOXC10 (Homo sapiens, UniProt Q9NYD6 254-340, K271E) (Q9NYD6 254-340 K271E): as the sequence (Q9NYD6 254-340) above, with K18E counted along it
Chain of HOXA7 (Homo sapiens, UniProt P31268 116-202, W177C) (P31268 116-202 W177C): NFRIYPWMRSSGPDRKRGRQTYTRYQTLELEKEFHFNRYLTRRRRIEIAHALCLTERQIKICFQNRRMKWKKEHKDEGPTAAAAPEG
Chain of HOXA7 (Homo sapiens, UniProt P31268 116-202) (P31268 116-202): as the sequence (P31268 116-202 W177C) above, with C62W counted along it

## CGGGCTCC
[1]
  binding signal: 8.02 upbm affinity estimate (log intensity, higher = more binding, comparable within an allelic series)

## CGCCCGAG
[1]
  binding signal: 8.29 upbm affinity estimate (log intensity, higher = more binding, comparable within an allelic series)

## CCCGGCGG
[2]
  binding signal: 9.11 upbm affinity estimate (log intensity, higher = more binding, comparable within an allelic series)
[3]
  binding signal: 8.98 upbm affinity estimate (log intensity, higher = more binding, comparable within an allelic series)
[4]
  binding signal: 9.13 upbm affinity estimate (log intensity, higher = more binding, comparable within an allelic series)
[5]
  binding signal: 8.96 upbm affinity estimate (log intensity, higher = more binding, comparable within an allelic series)
[6]
  binding signal: 9 upbm affinity estimate (log intensity, higher = more binding, comparable within an allelic series)
[7]
  binding signal: 9.17 upbm affinity estimate (log intensity, higher = more binding, comparable within an allelic series)
[8]
  binding signal: 9 upbm affinity estimate (log intensity, higher = more binding, comparable within an allelic series)
[9]
  binding signal: 9.14 upbm affinity estimate (log intensity, higher = more binding, comparable within an allelic series)
[10]
  binding signal: 9.18 upbm affinity estimate (log intensity, higher = more binding, comparable within an allelic series)
[11]
  binding signal: 9.22 upbm affinity estimate (log intensity, higher = more binding, comparable within an allelic series)
[12]
  binding signal: 9.07 upbm affinity estimate (log intensity, higher = more binding, comparable within an allelic series)
[13]
  binding signal: 9.12 upbm affinity estimate (log intensity, higher = more binding, comparable within an allelic series)
[14]
  binding signal: 9.08 upbm affinity estimate (log intensity, higher = more binding, comparable within an allelic series)

## CTAATTGC
[15]
  binding signal: 11.4 upbm affinity estimate (log intensity, higher = more binding, comparable within an allelic series)
[16]
  binding signal: 8.67 upbm affinity estimate (log intensity, higher = more binding, comparable within an allelic series)

## ACCACTTA
[17]
  binding signal: 10.9 upbm affinity estimate (log intensity, higher = more binding, comparable within an allelic series)

## CACGCGTG
[18]
  binding signal: 7.84 upbm affinity estimate (log intensity, higher = more binding, comparable within an allelic series)

## CGGTCCAA
[18]
  binding signal: 7.89 upbm affinity estimate (log intensity, higher = more binding, comparable within an allelic series)

## AATAAGTG
[19]
  binding signal: 10.6 upbm affinity estimate (log intensity, higher = more binding, comparable within an allelic series)

## GTACTTAA
[20]
  binding signal: 11.9 upbm affinity estimate (log intensity, higher = more binding, comparable within an allelic series)

## AAGTGGAT
[21]
  binding signal: 12.5 upbm affinity estimate (log intensity, higher = more binding, comparable within an allelic series)
[22]
  binding signal: 12.5 upbm affinity estimate (log intensity, higher = more binding, comparable within an allelic series)
[23]
  binding signal: 12.8 upbm affinity estimate (log intensity, higher = more binding, comparable within an allelic series)
[24]
  binding signal: 12.3 upbm affinity estimate (log intensity, higher = more binding, comparable within an allelic series)
[25]
  binding signal: 11.8 upbm affinity estimate (log intensity, higher = more binding, comparable within an allelic series)
[26]
  binding signal: 13.3 upbm affinity estimate (log intensity, higher = more binding, comparable within an allelic series)
[27]
  binding signal: 12.9 upbm affinity estimate (log intensity, higher = more binding, comparable within an allelic series)
[28]
  binding signal: 10.7 upbm affinity estimate (log intensity, higher = more binding, comparable within an allelic series)
[29]
  binding signal: 12.8 upbm affinity estimate (log intensity, higher = more binding, comparable within an allelic series)
[30]
  binding signal: 12.5 upbm affinity estimate (log intensity, higher = more binding, comparable within an allelic series)
[31]
  binding signal: 12.8 upbm affinity estimate (log intensity, higher = more binding, comparable within an allelic series)

## CCACTCAA
[21]
  binding signal: 12.5 upbm affinity estimate (log intensity, higher = more binding, comparable within an allelic series)
[22]
  binding signal: 12.6 upbm affinity estimate (log intensity, higher = more binding, comparable within an allelic series)
[23]
  binding signal: 13.1 upbm affinity estimate (log intensity, higher = more binding, comparable within an allelic series)
[24]
  binding signal: 12.5 upbm affinity estimate (log intensity, higher = more binding, comparable within an allelic series)
[25]
  binding signal: 11.8 upbm affinity estimate (log intensity, higher = more binding, comparable within an allelic series)
[26]
  binding signal: 13.4 upbm affinity estimate (log intensity, higher = more binding, comparable within an allelic series)
[27]
  binding signal: 13.1 upbm affinity estimate (log intensity, higher = more binding, comparable within an allelic series)
[28]
  binding signal: 10.7 upbm affinity estimate (log intensity, higher = more binding, comparable within an allelic series)
[29]
  binding signal: 12.6 upbm affinity estimate (log intensity, higher = more binding, comparable within an allelic series)
[30]
  binding signal: 12.3 upbm affinity estimate (log intensity, higher = more binding, comparable within an allelic series)
[31]
  binding signal: 12.7 upbm affinity estimate (log intensity, higher = more binding, comparable within an allelic series)

## CCACTTAG
[21]
  binding signal: 13.1 upbm affinity estimate (log intensity, higher = more binding, comparable within an allelic series)
[22]
  binding signal: 12.7 upbm affinity estimate (log intensity, higher = more binding, comparable within an allelic series)
[23]
  binding signal: 13 upbm affinity estimate (log intensity, higher = more binding, comparable within an allelic series)
[24]
  binding signal: 12.6 upbm affinity estimate (log intensity, higher = more binding, comparable within an allelic series)
[25]
  binding signal: 12.2 upbm affinity estimate (log intensity, higher = more binding, comparable within an allelic series)
[26]
  binding signal: 14 upbm affinity estimate (log intensity, higher = more binding, comparable within an allelic series)
[27]
  binding signal: 13.1 upbm affinity estimate (log intensity, higher = more binding, comparable within an allelic series)
[28]
  binding signal: 11.1 upbm affinity estimate (log intensity, higher = more binding, comparable within an allelic series)
[29]
  binding signal: 13.4 upbm affinity estimate (log intensity, higher = more binding, comparable within an allelic series)
[30]
  binding signal: 13.1 upbm affinity estimate (log intensity, higher = more binding, comparable within an allelic series)
[31]
  binding signal: 13.5 upbm affinity estimate (log intensity, higher = more binding, comparable within an allelic series)

## AAGTACTC
[21]
  binding signal: 12.7 upbm affinity estimate (log intensity, higher = more binding, comparable within an allelic series)
[22]
  binding signal: 12.7 upbm affinity estimate (log intensity, higher = more binding, comparable within an allelic series)
[23]
  binding signal: 13.1 upbm affinity estimate (log intensity, higher = more binding, comparable within an allelic series)
[24]
  binding signal: 12.6 upbm affinity estimate (log intensity, higher = more binding, comparable within an allelic series)
[25]
  binding signal: 11.8 upbm affinity estimate (log intensity, higher = more binding, comparable within an allelic series)
[26]
  binding signal: 13.6 upbm affinity estimate (log intensity, higher = more binding, comparable within an allelic series)
[27]
  binding signal: 13.2 upbm affinity estimate (log intensity, higher = more binding, comparable within an allelic series)
[28]
  binding signal: 10.8 upbm affinity estimate (log intensity, higher = more binding, comparable within an allelic series)
[29]
  binding signal: 12.7 upbm affinity estimate (log intensity, higher = more binding, comparable within an allelic series)
[30]
  binding signal: 12.6 upbm affinity estimate (log intensity, higher = more binding, comparable within an allelic series)
[31]
  binding signal: 12.8 upbm affinity estimate (log intensity, higher = more binding, comparable within an allelic series)
